For 73 compounds, activity change, negative = inhibition results are on record in PubChem BioAssay AID1259421 (Broad Institute, 2018).

“And” between values parts separate entries of the source, which are not always exact repeats. Equal values may be shown once. Screen size: about 6,400 compounds; about 610 (9.5%) were called active. Cut-off read from the data, not from the text of the source: active = activity change below about -70%; inconclusive = no clear call, values can overlap the other calls; inactive = above that. The sample as a whole holds a higher share of actives than the screen did. Where a SMILES comes first, the peptide text is derived from it.

The test is described as follows: T. gondii ME49Luc in HeLa cells, luciferase assay, 72 h, no IFN-y (AID 1259421). As to conditions: hits give low values, concentration not given here.
`Cc1cc(C)cc(C(=O)N(C)[C@H](Cc2ccc(-c3ccccc3)cc2)C(=O)N[C@@H](Cc2c[nH]c3ccccc23)C(=O)O)c1`: the activity change, negative = inhibition was 13% (inactive). The same measure for `CC[C@@H]1C(=O)N(C)c2cnc(Nc3ccc(C(=O)NC4CCN(C)CC4)cc3OC)nc2N1C1CCCC1`: -62.8% (inactive). Turning to `CN(CCc1ccc(Cl)c(Cl)c1)CC(O)COc1ccc(NS(C)(=O)=O)cc1` (stereo not drawn), the activity change, negative = inhibition is -4.31% (inactive) and -8.47% (inactive). Take `NC(CC(=O)Nc1ccc(Oc2cc(F)c(F)cc2Br)cc1)C(=O)O` (stereo not drawn): the activity change, negative = inhibition is 0.0757% (inactive).

For the compound `O=c1[nH]c2cc(Cl)c(Cl)c([N+](=O)[O-])c2[nH]c1=O`, the activity change, negative = inhibition is 7.55% (inactive).

Take `c1ccc(-c2cc3ccccc3[nH]2)cc1`: the activity change, negative = inhibition is 106% (inactive). With `COc1cc(Nc2c(C#N)cnc3cc(OCCCN4CCN(C)CC4)c(OC)cc23)c(Cl)cc1Cl`, the activity change, negative = inhibition is -79.2% (active) and -77.5% (active).

Take `CSCC[C@H](NC(=O)[C@@H](N)Cc1c[nH]c2ccccc12)C(=O)N[C@@H](CC(=O)O)C(=O)N[C@@H](Cc1ccccc1)C(N)=O`: the activity change, negative = inhibition was 17% (inactive).

As to `C=CCn1c(=O)c2cnc(Nc3ccc(N4CCN(C)CC4)cc3)nc2n1-c1cccc(C(C)(C)O)n1`, the activity change, negative = inhibition was -82.2% (active). The same measure for `O=C(O)CCCc1c[nH]c2ccccc12`: 16.7% (inactive); for `CN1CCN(c2ccc(OC(F)(F)F)c(Nc3ncc4c(n3)-c3c(c(C(N)=O)nn3CCO)CC4)c2)CC1`: -90.8% (active). Consider `CC(C)[C@H](CO)Nc1nc(Nc2ccc(C(=O)O)c(Cl)c2)c2ncn(C(C)C)c2n1`, for which the activity change, negative = inhibition is 13% (inactive) and 1.51% (inactive). The same measure for `CCN(CC)CCC(=O)N1c2ccccc2Sc2ccc(Cl)cc21`: 17.9% (inactive); for `CC(C)(C)c1cc(C(C)(C)C)c(NC(=O)c2c[nH]c3ccccc3c2=O)cc1O`: -81.7% (active). With `CC(C)C[C@H](NC(=O)[C@@H](NC(=O)c1cccc(-c2ccccc2)n1)[C@@H](C)O)B(O)O` the figure was -75.2% (active) and -70.7% (active); with `CO[C@@]12[C@H](COC(N)=O)C3=C(C(=O)C(C)=C(N)C3=O)N1C[C@@H]1N[C@@H]12`, -10.9% (inactive); with `CCCCCCCCCCCCCCCCCCc1ccc(C(=O)/C=C/C(=O)O)cc1`, 11.8% (inactive). The same measure for `CN([NH2+][O-])c1cc(O)ccc1O`: 11.6% (inactive); for `Nc1ccn(C[C@@H](CO)OCP(=O)(O)O)c(=O)n1`: -60.1% (inactive); for `CC(C)CC(NC(=O)N1CCCCCC1)C(=O)NC(Cc1cn(C)c2ccccc12)C(=O)NC(Cc1ccccn1)C(=O)O` (stereo not drawn): 5.64% (inactive). Take `CCCCCCCCCCCC[N+](C)(C)CCOc1ccccc1`: the activity change, negative = inhibition is 14.1% (inactive).

In the case of `OC[C@H]1O[C@@H](n2cnc3c(NC4CCCC4)nc(Cl)nc32)[C@H](O)[C@@H]1O`, the activity change, negative = inhibition was 3.31% (inactive).

For the compound `COc1ccc2nc(S(=O)Cc3ncc(C)c(OC)c3C)[nH]c2c1` (stereo not drawn), the activity change, negative = inhibition was 29.5% (inactive) and 32.8% (inactive) and 15.1% (inactive). The same measure for `c1cnc2cc3c(cc2n1)C1CNCC3C1`: 5.57% (inactive). The same measure for `CC(=O)O[C@]1(C(C)=O)CCC2C3C=C(Cl)C4=CC(=O)[C@@H]5C[C@@H]5[C@]4(C)C3CC[C@@]21C` (stereo partly drawn): 11.3% (inactive). With `NCC(=O)N[C@@H](CCC(N)=O)C(=O)O` (H-Gly-Gln-OH) the figure was 6.58% (inactive). Turning to `NS(=O)(=O)OC[C@@H]1C[C@@H](n2ccc3c(N[C@H]4CCc5ccccc54)ncnc32)C[C@@H]1O`, the activity change, negative = inhibition was -17.2% (inactive).

With `O=C(O)Cc1ccc(OCCNC[C@H](O)c2ccccc2)cc1`, the activity change, negative = inhibition was 15.6% (inactive) and 5.18% (inactive). The same measure for `COc1c(-c2coc3cc4c(cc3c2=O)CC(O)C(C)(C)O4)ccc2c1C=CC(C)(C)O2` (stereo not drawn): -80% (active).

Consider `O=C(c1ccc(Nc2nccc(-c3cc4ccccc4s3)n2)cc1)N1CCC(N2CCCC2)CC1`, for which the activity change, negative = inhibition was -80.6% (active) and -80.3% (active). The same measure for `O=C(O)COc1ccc(OCCNC[C@@H](O)COc2ccccc2)cc1`: 0.151% (inactive).

In the case of `COC(=O)N(C)c1c(N)nc(-c2nn(Cc3ccccc3F)c3ncccc23)nc1N`, the activity change, negative = inhibition was 2.65% (inactive). The same measure for `CC1=C2C(O)C(=O)OC3CC4C(C)(C)C(=O)C=C[C@]4(C)C(CC1)[C@]23C` (stereo partly drawn): 9.55% (inactive); for `CCCCC#Cc1nc(NC)c2ncn(C3OC(CO)C(O)C3O)c2n1` (stereo not drawn): -3.28% (inactive); for `CC12C(=O)OC(=O)C1(C)C1CCC2O1` (stereo not drawn): -87.3% (active). With `OC[C@H]1O[C@@H](n2cnc3c(NC4CCCC4)ncnc32)[C@H](O)[C@@H]1O` the figure was 13.5% (inactive). `COc1cc2ncnc(Nc3ccc(O)c(Br)c3)c2cc1OC`: the activity change, negative = inhibition was -58.4% (inactive). With `COCCOc1ccc(N2CCN(CCn3ncc4c3nc(N)n3nc(-c5ccco5)nc43)CC2)cc1` the figure was -6.85% (inactive); with `Clc1ccc(COC(Cn2ccnc2)c2ccc(Cl)cc2Cl)c(Cl)c1` (stereo not drawn), -91.6% (active). The same measure for `C[C@]12CC[C@@H]3c4ccc(O)cc4C[C@@H](CCCCCCCCCS(=O)CCCC(F)(F)C(F)(F)F)[C@H]3[C@@H]1CC[C@@H]2O` (stereo partly drawn): -83.4% (active); for `C=CC(=O)Nc1cccc(Oc2nc(Nc3ccc(N4CCN(C)CC4)cc3)ncc2Cl)c1`: -59.1% (inactive). The same measure for `CO[C@H]1CC(O[C@@H]2/C(C)=C/C[C@@H]3C[C@@H](C[C@]4(C=C[C@H](C)[C@@H](C5CCCCC5)O4)O3)OC(=O)[C@@H]3C=C(C)[C@@H](O)[C@H]4OC/C(=C\C=C\[C@@H]2C)[C@]43O)O[C@@H](C)C1O[C@H]1C[C@H](OC)[C@@H](O)[C@H](C)O1` (stereo partly drawn): -62.7% (inactive); for `COC(=O)C1=C(C)NC(C)=C(C(=O)O[C@H]2CCN(Cc3ccccc3)C2)[C@H]1c1cccc([N+](=O)[O-])c1`: 0.473% (inactive); for `COc1nc(N)nc2c1ncn2[C@@H]1O[C@H](CO)[C@@H](O)[C@@H]1O`: -2.56% (inactive) and 14.5% (inactive). Take `Cc1ccc2c(Cl)cc(Cl)c(O)c2n1`: the activity change, negative = inhibition is -84% (active). The same measure for `Cc1cc(Cn2cnc3c2C[C@@H](C(=O)O)N(C(=O)C(c2ccccc2)c2ccccc2)C3)ccc1N(C)C`: 25.4% (inactive); for `CS(=O)(=O)c1ccc(C(=O)Nc2ccc(Cl)c(-c3ccccn3)c2)c(Cl)c1`: 19.4% (inactive). As for `CCCC(=O)Nc1cccc(NC(=O)c2ccccc2Br)c1`, the activity change, negative = inhibition was 17.4% (inactive). With `CN(Cc1ccccc1)Cc1ccccc1` the figure was 16.3% (inactive). For `O=c1[nH]c(=O)n([C@H]2C[C@H](O)[C@@H](CO)O2)cc1Br`, the activity change, negative = inhibition is 12.7% (inactive). With `CC(C)N1c2ccccc2C(c2ccc(F)cc2)C1/C=C/C(O)CC(O)CC(=O)O` (stereo not drawn) the figure was -15.2% (inactive); with `CCCCCCCCN1C(=O)C(C(C)=O)=C(C)C1(C)O` (stereo not drawn), 12.4% (inactive); with `NC(=O)c1ccc(-c2nc(-c3ccc4c(c3)OCCO4)c(-c3ccccn3)[nH]2)cc1`, 25.7% (inactive) and -23.2% (inactive).

Take `Cc1ccc(/C=C2\C(=O)C3(C)CCC2C3(C)C)cc1` (stereo not drawn): the activity change, negative = inhibition was 2.27% (inactive). The same measure for `CCCCC(=O)N(Cc1ccc(-c2ccccc2-c2nn[nH]n2)cc1)[C@H](C(=O)O)C(C)C`: -0.624% (inactive) and 4.63% (inactive); for `CC1(C)C(=O)C=C[C@@]2(C)C1CC(=O)[C@]1(C)C2CC[C@@]2(C)[C@H](c3ccoc3)OC(=O)[C@H]3O[C@]321` (stereo partly drawn): 30.3% (inactive). Regarding `Brc1cc2c(cc1[C@H]1Nc3ccccc3[C@H]3C=CC[C@H]31)OCO2` (racemic), the activity change, negative = inhibition is 11.8% (inactive). The same measure for `COc1cc(O)c(C)c(O)c1`: 11% (inactive); for `Cc1ccc(C(=O)N(CCCN)[C@@H](c2oc3cc(Cl)ccc3c(=O)c2Cc2ccccc2)C(C)C)cc1`: -80.4% (active).

With `CCOC(=O)[C@@H](CCc1ccccc1)N[C@H](C)C(=O)N1[C@@H]2CCC[C@H]2C[C@H]1C(=O)O`, the activity change, negative = inhibition is 14.6% (inactive).

Consider `O=c1n(CC2CO2)c(=O)n(CC2CO2)c(=O)n1CC1CO1` (stereo not drawn), for which the activity change, negative = inhibition was 36.1% (inactive).

In the case of `CC(C)(C)c1ccc(C(=O)CCCN2CCC(OC(c3ccccc3)c3ccccc3)CC2)cc1`, the activity change, negative = inhibition was -87.2% (active). With `O=c1[nH]c2cc(Cl)c(Cl)cc2[nH]c1=O` the figure was -86.2% (active); with `C[C@]12C=CC(=O)C=C1CCC1C3C[C@@H](O)[C@](O)(C(=O)CO)[C@@]3(C)C[C@H](O)[C@@]12F` (stereo partly drawn), -10.6% (inactive). The same measure for `NC(N)=NCC1COC2(CCCCC2)O1` (stereo not drawn): -1.54% (inactive). The same measure for `C#Cc1cnc2[nH]c(=O)n(C(CC)CC)c2n1`: 0.376% (inactive).

Consider `Clc1ccc(C(Cn2ccnc2)OCc2csc3c(Cl)cccc23)c(Cl)c1` (stereo not drawn), for which the activity change, negative = inhibition is -75.6% (active). With `CCOC(=O)[C@H](CCc1ccccc1)N[C@H]1CCCN2CCC[C@H](C(=O)O)N2C1=O` the figure was -4.74% (inactive); with `Cc1ccc2ccc3ccc(C)nc3c2n1`, -94.5% (active); with `CC(C)[C@H](NS(=O)(=O)c1ccc(-c2ccc(Br)cc2)cc1)C(=O)O`, 4.75% (inactive). The same measure for `CC/C(=C(\c1ccccc1)c1ccc(OCCN(C)C)cc1)c1ccccc1`: 13.1% (inactive) and -14.7% (inactive) and -6.44% (inactive); for `O=C(OC1C[C@@H]2CC3C[C@H](C1)N2CC3=O)c1c[nH]c2ccccc12` (stereo partly drawn): -0.997% (inactive); for `COC(=O)C1=C(C)NC(C)=C([N+](=O)[O-])[C@@H]1c1ccccc1C(F)(F)F`: 1.1% (inactive).
